The list is not random: actives were taken first. Their share in the collection is about 3.1%.
SKKanGAS inh: S. pyogenes SKKanGAS growth inhibitors in kanamycin, primary screen, streptokinase expression inhibitor project, SKKanGAS strain, BacTiter-Glo luminescence; 6 h; inhibition, % at 7.5 µM; 1.3% of 300,000 active;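 active = mean replicate score, as percent of positive control median, at least 50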;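 also: strain carries kanamycin resistance gene driven by streptokinase promoter and grows in 40 µg/ml kanamycin; loss of luminescence reflects streptokinase promoter inhibition or plain growth inhibition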
PP1 inh: PP1-alpha phosphatase inhibitors, primary screen, counter-screen for PP5 inhibitor project, biochemical, fluorescence, OMFP substrate, single point; inhibition, % at 6.7 µM; purified PP1alpha; Serine/threonine-protein phosphatase PP1-alpha catalytic subunit (Homo sapiens), P62136; 0.9% of 320,000 active;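 active = inhibition above the mean inhibition of all tested compounds plus 3 SD, computed separately for each screening campaign, cut at about 15% in these data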
Beta cell apopt: inhibitors of cytokine-induced beta cell apoptosis, primary screen, luminescence; INS-1E cytokine-induced death, ATP luminescence, 48 h; percent of positive-control rescue, neutral wells zero; protection from apoptosis, % (concentration not given with the values); 0.8% of 300,000 active;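 active = Every replicate reaches about 75%, or at least half do and their mean reaches it too, limit read from the data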;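 also: higher means more ATP so stronger rescue from cytokine killing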
PP5 inh: PP5 phosphatase inhibitors, primary screen, biochemical, fluorescence; AID 1987, 2009; inhibition, % at 6.7 µM; purified PP5c, OMFP substrate fluorescence; Serine/threonine-protein phosphatase 5 (Homo sapiens), P53041; 0.18% of 320,000 active;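 active = inhibition above the campaign's mean inhibition across all tested compounds plus 3 SD, cut at about 9.5% in these data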
Target sequence (P53041 whole entry, looked up): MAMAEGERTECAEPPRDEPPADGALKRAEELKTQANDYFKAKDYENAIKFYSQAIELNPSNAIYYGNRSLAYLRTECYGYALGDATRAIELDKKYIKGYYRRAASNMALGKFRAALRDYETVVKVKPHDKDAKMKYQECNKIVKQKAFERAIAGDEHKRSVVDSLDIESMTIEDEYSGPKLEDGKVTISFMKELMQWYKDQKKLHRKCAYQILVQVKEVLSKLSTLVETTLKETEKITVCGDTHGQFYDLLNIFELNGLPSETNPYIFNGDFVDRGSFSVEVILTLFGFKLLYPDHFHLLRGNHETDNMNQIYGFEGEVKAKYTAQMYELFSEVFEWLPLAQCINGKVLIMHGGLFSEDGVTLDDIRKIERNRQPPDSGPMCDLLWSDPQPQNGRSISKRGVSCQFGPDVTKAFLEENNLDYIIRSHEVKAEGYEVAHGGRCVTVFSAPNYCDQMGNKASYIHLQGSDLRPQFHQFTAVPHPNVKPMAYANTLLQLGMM
CSC inhib: cancer stem cell viability inhibitors, primary screen, luminescence; cancer stem cell-like cells viability; inhibition, % at 7.5 µM; 1.1% of 300,000 active; in the data active = inhibition above about 75%; tested in HMLE shEcad cells
Of the large screens only hits and unclear results are named; the others gave an inactive call.

CC(C)c1ccc(NC(=O)c2ccc(NS(C)(=O)=O)cc2)cc1	none
COc1ccc(/C=C/C(=O)NC(=S)NCc2ccccc2)cc1OC	PP1 inh 15.5
COc1ccc(OCC(=O)NC2CCCN(Cc3ccc(Cl)cc3)C2)cc1 (stereo not given)	none
COc1ccc2nc(N3CCCCC3)c(/C=C3\SC(=S)NC3=O)cc2c1	SKKanGAS inh 86, CSC inhib 121
COc1ccc(OC)c(-c2cc(-c3cccnc3)nc(N)c2C#N)c1	CSC inhib 76
Cc1cc(N2C(=O)C(O)=C(C(=O)c3ccco3)C2c2cccc(O)c2)no1 (stereo not given)	none
CN=Cc1nc(-c2ccccc2)oc1O	none
COc1ccc(/C=N/NC(=O)c2nn(-c3ccc(Cl)cc3)c(=O)c3c(N)scc23)cc1	PP1 inh 17
COC(=O)[C@@]12CCCCN1[C@H](c1ccc(-c3cccc(Cl)c3)c(OC)c1)[C@@H]1C(=O)N(C)C(=O)[C@@H]12	none
N#Cc1ccc(OCC(=O)NNC(=S)NC2CCCCC2)cc1	none (no result: SKKanGAS inh)
Nc1nc(Cl)cc(N2CCC(c3cc(-c4ccc(Cl)cc4)n[nH]3)CC2)n1	Beta cell apopt 104
Cc1[nH]n(-c2nc(-c3ccccc3F)cc(=O)[nH]2)c(=O)c1CCO	none
COC(=O)c1cc(=O)n(Cc2ccc3c(c2)OCO3)c(=Nc2ccccc2)s1	none
COc1ccc(NC(=O)c2cc(S(=O)(=O)N3CCOCC3)cn2C)cc1Cl	none
O=C(Nc1ccc(F)cc1)Nc1nnc(-c2ccncc2)s1	none
O=C(NC1CC1)C1=C[C@@H](c2csc3ccccc23)C[C@@H](OCc2ccc(CO)cc2)O1	none
Cc1cc(C)c(Nc2ncnc(N)n2)c(C)c1	none (no result: Beta cell apopt, CSC inhib)
CCc1ccccc1NC(=O)Nc1cc(F)ccc1F	none
Cc1ccc(Cn2cc(/C=N/NC(=O)Cc3nnc(NC(=O)c4ccc(C)cc4)s3)c3ccccc32)cc1	SKKanGAS inh 58
O=c1c2[nH]c3ccc(F)cc3c2nc2n1CCCS2	none
O=C(Nc1ccc(-c2cccc(F)c2)cc1)C1CCCN(Cc2ccccn2)C1 (stereo not given)	SKKanGAS inh 51.8
O=C(Oc1ccc(NC2=NS(=O)(=O)c3ccccc32)cc1)c1cccnc1	SKKanGAS inh 59 (no result: Beta cell apopt)
O=c1cc(N2CCCCC2)c(-c2ccccc2)nn1Cc1ccccc1	CSC inhib 105 (no result: SKKanGAS inh)
CCCCC(=O)NC(c1ccc(Cl)cc1Cl)c1ccc2cccnc2c1O (stereo not given)	SKKanGAS inh 92, Beta cell apopt 85, CSC inhib 109 (no result: PP1 inh, PP5 inh)
CC1(C)N=C(N)N=C(N)N1c1ccc(Oc2ccc(Cl)cc2)c(Cl)c1	SKKanGAS inh 94, CSC inhib 89
COc1cc(OC)cc(C(=O)NC(=S)NNC(=O)Cc2cccs2)c1	SKKanGAS inh 69.6
CCOc1ccc(C(C)NC(=O)c2cc(=O)[nH]c3ccccc23)cc1OCC (stereo not given)	none (no result: Beta cell apopt)
O=C(CSc1ccc(F)cc1)NC12CC3CC(CC(C3)C1)C2	none
CC(O)CNc1nc2sc3c(c2c(=O)n1Cc1ccco1)CCCCC3 (stereo not given)	Beta cell apopt 91
CN(/N=C/c1cc(Br)cc(Br)c1O)c1cccc(C(F)(F)F)n1	SKKanGAS inh 70.0, Beta cell apopt inconclusive, CSC inhib 103.5
Cc1cc(C)cc(OCC(=O)NNC(=S)NC(=O)C2CC2)c1	SKKanGAS inh 87
CCOc1ccc(N(CC(=O)NCc2cccnc2)S(=O)(=O)c2ccc(F)cc2)cc1	none
COc1ccc(CC(=O)NC(=S)NNC(=O)COc2c(C)cccc2C)cc1	SKKanGAS inh 97
O=C(Nc1ccc(Br)c2ccccc12)c1ccc2ccccc2c1O	SKKanGAS inh 100, CSC inhib 108
